Laboratory results published in PubChem BioAssay (EPA / NIEHS).
Activity calls are given as the source filed them. How the source made its calls: active means hit-call score of the fitted dose curve at least 0.9, where 1 is the maximum; inactive means score below 0.9.

Assays:
[1] = BSK_hDFCGF_SRB: Viability Assessment in the BioMAP Diversity Plus: hDFCGF Assay (AID 2283061); settings: primary human foreskin fibroblasts;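 further: cells exposed to compound for 24 h before the read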
In short: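 Viability was read as total protein: after 10% TCA fixation, wells were stained with 0.1% sulforhodamine B and read at 560 nm. Primary human foreskin fibroblasts were dosed for 24 h, with bidirectional fitting versus DMSO.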

[2] = read-out: TIMP metallopeptidase inhibitor 1 (TIMP1), TIMP1 (gene 7076); experiment: BSK_hDFCGF_TIMP1: BioMAP Diversity Plus: hDFCGF Assay for TIMP metallopeptidase inhibitor 1 (TIMP1) Biomarker Activity (AID 2283062); settings: primary human foreskin fibroblasts; actives raise or lower the signal
In short: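 TIMP-1 measured by ELISA 24 h after chemical dosing of primary human skin fibroblasts, with gain or loss fitted relative to DMSO. Parallel SRB staining (560 nm) monitored overt cytotoxicity.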

[3] = read-out: Vascular cell adhesion molecule 1 (VCAM1), VCAM1 (gene 7412); experiment: BSK_hDFCGF_VCAM1: BioMAP Diversity Plus: hDFCGF Assay for Vascular cell adhesion molecule 1 (VCAM1) Biomarker Activity (AID 2283065); settings: primary human foreskin fibroblasts; actives raise or lower the signal;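 on AC50: VCAM-1 protein level quantified by ELISA after 24 h chemical exposure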
In short: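 ELISA readout of VCAM-1 on human dermal fibroblast primary cultures, 24 h after chemical exposure. Gain or loss of signal fitted in both directions against DMSO baseline.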

[4] = read-out: Plasminogen activator inhibitor-1 (PAI1), SERPINE1 (gene 5054); experiment: BSK_hDFCGF_PAI1: BioMAP Diversity Plus: hDFCGF Assay for Plasminogen activator inhibitor-1 (PAI1) Biomarker Activity (AID 2283066); settings: primary human foreskin fibroblasts; actives raise or lower the signal
In short: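 Human foreskin fibroblasts in the hDFCGF system were dosed with compound for 24 h; PAI-1 was quantified by ELISA. Bidirectional curve fitting used DMSO as negative control and baseline.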

[5] = read-out: Interferon-gamma inducible Protein 10 (IP10), CXCL10 (gene 3627); experiment: BSK_KF3CT_IP10: BioMAP Diversity Plus: KF3CT Assay for Interferon-gamma inducible Protein 10 (IP10) Biomarker Activity (AID 2283068); settings: primary human keratinocytes with fibroblasts; actives raise or lower the signal
In short: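 In a primary skin co-culture of keratinocytes and fibroblasts, IP-10 is quantified by ELISA at 24 h after dosing. SRB staining of parallel wells monitors overt toxicity. Curves are fitted both directions against DMSO.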

[6] = read-out: Interleukin-1 alpha (IL1a), IL1A (gene 3552); experiment: BSK_KF3CT_IL1a: BioMAP Diversity Plus: KF3CT Assay for Interleukin-1 alpha (IL1a) Biomarker Activity (AID 2283070); settings: primary human keratinocytes with fibroblasts; actives raise or lower the signal
In short: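 Primary human keratinocyte plus foreskin fibroblast co-culture, dosed and measured at 24 h in 96-well plates. IL-1a level quantified by ELISA; bidirectional fit relative to DMSO.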

[7] = read-out: Monokine induced gamma interferon (MIG), CXCL9 (gene 4283); experiment: BSK_hDFCGF_MIG: BioMAP Diversity Plus: hDFCGF Assay for Monokine induced gamma interferon (MIG) Biomarker Activity (AID 2283063); settings: primary human foreskin fibroblasts; actives raise or lower the signal
In short: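 Human primary foreskin fibroblasts in the hDFCGF system, exposed to test chemical for 24 h; MIG measured by ELISA. Bidirectional curve fitting against DMSO negative control as activity baseline.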

[8] = BSK_KF3CT_SRB: Viability Assessment in the BioMAP Diversity Plus: KF3CT Assay (AID 2283069); settings: primary human keratinocytes with fibroblasts;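 further: total protein by sulforhodamine B staining as a cytotoxicity measure; read 24 h after compound addition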
In short: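 Human keratinocyte and foreskin fibroblast co-culture exposed to chemical for 24 h. Total protein measured in parallel cultures by 0.1% sulforhodamine B staining after 10% TCA fixation, read at 560 nm; bidirectional fit relative to DMSO.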

[9] = read-out: Intercellular Adhesion Molecule 1 (ICAM1), ICAM1 (gene 3383); experiment: BSK_KF3CT_ICAM1: BioMAP Diversity Plus: KF3CT Assay for Intercellular Adhesion Molecule 1 (ICAM1) Biomarker Activity (AID 2283067); settings: primary human keratinocytes with fibroblasts; actives raise or lower the signal
In short: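 Cell-surface ICAM-1 was measured by ELISA 24 h after dosing primary human skin keratinocytes co-cultured with fibroblasts. Parallel SRB staining tracked overt cytotoxicity. Gain or loss of signal was fitted relative to DMSO.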

Measured: AC50

Oc1ccc(C(c2ccc(O)cc2)(C(F)(F)F)C(F)(F)F)cc1
active: [1] 13.7 µM | [2] 15.8 µM | [3] 7.41 µM | [4] 12.8 µM | [5] 17.3 µM | [6] 32.1 µM

O=C(NC(=O)c1c(F)cccc1F)Nc1cc(Cl)c(OC(F)(F)C(F)F)c(Cl)c1
not listed: [9]
inactive: all other assays above

Cc1cccc(C)c1N
not listed: [8] | [9]
inactive: all other assays above

CCOC(=O)C(O)(c1ccc(Cl)cc1)c1ccc(Cl)cc1
active: [7] 14.3 µM | [3] 26.9 µM | [4] 13.2 µM
inactive: [1] | [2] | [5] | [6]

O=C(N[C@H]1CN2CCC1CC2)c1cc2ccoc2cn1
not listed: [8] | [9]
inactive: all other assays above

Cc1cc2c3c(c1)C(c1ccccc1)=N[C@@H](NC(=O)c1ccncc1)C(=O)N3CC2
active: [4] 5.53 µM
not listed: [8]
inactive: all other assays above

Nc1ccc(-c2ccc(N)cc2)cc1
not listed: [8] | [9]
inactive: all other assays above

CC(C)(c1ccccc1)c1ccc(O)cc1
active: [1] 33.8 µM | [2] 32 µM | [7] 39 µM | [3] 34.7 µM | [4] 32.2 µM | [9] 36.9 µM | [5] 35.9 µM | [6] 31.2 µM

CO/C=C(/C(=O)OC)c1ccccc1COc1cccc(C(F)(F)F)n1
active: [1] 10.7 µM | [4] 11.1 µM
not listed: [9]
inactive: all other assays above

Clc1ccc(C(Cl)(Cl)Cl)cc1
not listed: [8]
inactive: all other assays above

Cc1ccccc1[N+](=O)[O-]
not listed: [8] | [9]
inactive: all other assays above

CCC(C)(c1ccc(O)cc1)c1ccc(O)cc1
active: [1] 27.7 µM | [3] 20 µM
not listed: [8]
inactive: all other assays above

C[C@]12CCC(=O)C=C1CC[C@@H]1[C@@H]2CC[C@]2(C)C(=O)CC[C@@H]12
not listed: [8]
inactive: all other assays above

CC(C)(O)C(=O)Nc1ccc([N+](=O)[O-])c(C(F)(F)F)c1
not listed: [8]
inactive: all other assays above

ClC1=C(Cl)[C@]2(Cl)[C@@H]3[C@H]4C[C@H]([C@@H]5O[C@H]45)[C@@H]3[C@@]1(Cl)C2(Cl)Cl
not listed: [4] | [9]
inactive: all other assays above

CCSC(=O)N(CC)C1CCCCC1
not listed: [8] | [9]
inactive: all other assays above

C[C@]12CCC(=O)C=C1CC[C@@H]1[C@@H]2CC[C@@]2(C)[C@H]1CC[C@]2(C)O
not listed: [8]
inactive: all other assays above

Cc1ccc(O)c(C)c1
not listed: [8] | [9]
inactive: all other assays above
